Screen size: about 2,100 compounds; about 670 (32%) were called active. Inconclusive results (about 50%) are left out. Calls follow the shape of the dose curve; as a rule, active = well fitted inhibition curve with a large enough effect; inconclusive = small, poorly fitted or top-dose-only effect; inactive = no such curve, though single readings can be large or run the other way. Some of the results follow.
% is scaled to controls: 0 for no effect and ±100 for the full control effect; potency is read from the fitted curve at half-maximal effect.

The test is described as follows: CMV-Luciferase Counterscreen for Inhibitors of ATXN expression. Also: nearly all actives have a fitted effect of over 55% in size. The following applies: HEK-293 CMV-luciferase reporter, luminescence, 24 h; series mostly up to 57.5 µM.
Regarding `O=c1c(O)c(-c2ccccc2)oc2ccccc12`, the activity change, negative = inhibition was -28.6% [at 11.4 µM] (inactive). Consider `COc1ccc(S(=O)(=O)Nc2ccc(F)cc2)cc1N(C)S(=O)(=O)c1ccc(Cl)cc1`, for which the Potency is 10 µM (active).

Turning to `O=C(/C=C/c1ccccc1[N+](=O)[O-])c1ccccc1Br`, the activity change, negative = inhibition is 44.2% [at 11.4 µM] (inactive). On to `Cc1ccc2[nH]c(O)c(N=NC(=O)C3CC3c3ccccc3)c2c1Br` (stereo not given), for which the activity change, negative = inhibition is -21.9% [at 11.4 µM] (inactive). On to `COc1c(C)cccc1C(=O)Nc1ccc(N2CCN(C(=O)c3ccccc3C)CC2)cc1`, for which the Potency was 15.8 µM (active). Still for that read-out and setting: for `Cc1ccc(OCC(=O)c2cc(C)n(Cc3cccs3)c2C)c([N+](=O)[O-])n1` the value was 3.98 µM (active); for `COc1cc(C(=O)NCc2ccncc2)cc(Br)c1OCc1ccccc1`, 3.98 µM (active).

With `Cc1ccc(C(=O)CN2C(=O)c3ccccc3S2(=O)=O)cc1`, the Potency is 0.398 µM (active).

On to `CC(=O)c1ccc(NC(=O)COC(=O)c2c3c(nc4ccccc24)/C(=C\c2cccs2)CCC3)cc1`, for which the Potency was 17.8 µM (active). For `N#C/C(=C\c1ccc([N+](=O)[O-])o1)c1nc2ccccc2[nH]1`, the Potency was 22.4 µM (active).

`Cc1cccc(OCC(=O)NCC(=O)N/N=C/c2cc(Br)cc(Br)c2O)c1`: the Potency is 5.01 µM (active). Still for that read-out and setting: for `CCc1cc(-c2nnn(CCC3COCCO3)c2CC)ccc1-c1cn(CCc2c[nH]c3ccccc23)nn1` (stereo not given) the value was 4.47 µM (active). On to `CCOc1ccc(NCc2cccn2-c2nnc(N3CCC(C(=O)NCCCN4CC(C)CC(C)C4)CC3)s2)cc1` (stereo not given), for which the activity change, negative = inhibition was -19.5% [at 11.4 µM] (inactive). For `CCC(=O)OCCNc1cc(Sc2nc3ccccc3[nH]2)c2nonc2c1[N+](=O)[O-]`, the activity change, negative = inhibition was -17% [at 11.4 µM] (inactive). `C=CCc1cccc(/C=N/NC(=O)C(C)Nc2ccc(C)cc2)c1O` (stereo not given): the Potency is 10 µM (active). With `O=C(CN1C(=O)c2ccccc2S1(=O)=O)Nc1ncc(Cl)cc1Cl`, the Potency was 3.16 µM (active). On the same count and under the same terms, the value for `CC(C)CC(NC(=O)c1ccc(Cl)cc1)C(=O)OCC(=O)c1ccc2c(c1)NC(=O)CO2` (stereo not given) was 22.4 µM (active); that for `CCc1nc2ccccc2c(C(=O)OCC(=O)Nc2cccc(S(=O)(=O)NC3=NCCCCC3)c2)c1C` was 14.1 µM (active); that for `Cc1ccnc(N2C(=O)c3cccc4c([N+](=O)[O-])ccc(c34)C2=O)c1` was 12.6 µM (active). Still for that read-out and setting: for `COc1cccc2c1C(CO)N1C(C#N)C3CC(C(=O)O)C(C1C2)N3C` (stereo not given) the value was “inactive”; for `NS(=O)(=O)c1ccc(CCNC(=O)c2cc(-c3ccccn3)nc3ccc(Br)cc23)cc1`, “inactive”; for `O=C(N/N=C/c1c(O)n(Cc2ccccc2)c(=O)c2ccccc12)c1cccnc1`, 12.6 µM (active). The same measure, in the same setting: the value for `CN(C)CCNC(=O)c1cccc(-c2cnc3c(NC=O)cc(/C=C/c4ccccc4)cn23)c1` was “inactive”. As to `COc1ccc(-c2n(CC(=O)OC3CC(C)CCC3C(C)C)c3ccccc3[n+]2C)cc1` (stereo not given), the Potency is 3.16 µM (active). For the molecule `COCC(=O)OC/C(O)=C(\C#N)c1nc2ccccc2[nH]1`, the activity change, negative = inhibition is -13.1% [at 11.4 µM] (inactive).

Consider `Cc1ccc(C(=O)N/C(=C\c2ccc(-c3ccc(Cl)cc3)o2)C(=O)NCCCN(C)C)cc1`, for which the Potency result was “inactive”. Regarding `CCc1nc2c(OCc3ccc(Cl)cc3Cl)cccn2c1N(C=O)Cc1ccc(OC)cc1`, the Potency is 3.16 µM (active). The same measure, in the same setting: the value for `O=C(N/N=C/c1cc(Cl)ccc1O)c1ccccc1Br` was 8.91 µM (active). For the molecule `CCc1ccc(-c2csc(NC(=O)C3CC(=O)N(c4ccc5c(c4)OCCO5)C3)n2)cc1` (stereo not given), the Potency is 10 µM (active). On to `CCCCn1c(SCC(=O)Nc2cc(NC(=O)c3ccco3)ccc2C)nc2ccccc2c1=O`, for which the Potency entry is “inactive”. Regarding `C/C(=N\N=C(N)N)c1ccc(Cl)cc1Cl`, the Potency result is “inactive”.

`NCCCCCc1nnc(SCc2ccccc2Cl)o1`: the activity change, negative = inhibition was -36.5% [at 11.4 µM] (inactive).

`CC[C@H]1CN2CCc3cc(OC)c(OC)cc3C2C[C@@H]1C[C@H]1NCCc2cc(OC)c(OC)cc21` (stereo not given in full): the Potency was 1.12 µM (active). For `O=C(N/N=C/c1ccccc1O)c1cccc(C(F)(F)F)c1`, the Potency is 0.501 µM (active). `O=C(N/N=C\c1c(O)ccc2ccccc12)c1ccc(S(=O)(=O)N2CCCCC2)cc1`: the Potency was 1.12 µM (active). On to `CCc1ccc(/C=C/C(=O)c2cc(Br)ccc(=O)c2O)cc1`, for which the Potency result is “inactive”. As to `CC[n+]1ccccc1/C=C1\Sc2ccc(C)cc2N1C`, the Potency is 6.31 µM (active). Same read-out and setting: for `O=C(Nc1ccc2oc(=O)ccc2c1)c1ccc(-c2cccc(Cl)c2)o1` the value was “inactive”. Regarding `CC(C)CCNC(=O)COc1cccc2c1OC(C)(C)C2`, the Potency result is “inactive”.

For `CC[n+]1c(/C=C/N(C)c2ccccc2)oc2ccc(F)cc21`, the Potency is 15.8 µM (active). As to `COc1cc(/C=C/C(O)=C/C(=O)/C=C/c2ccc(O)cc2)ccc1O`, the activity change, negative = inhibition is -3.01% [at 11.4 µM] (inactive). `O=C(c1ccoc1)N1CCN(c2cc(-c3cccnc3)nc3cc(-c4cccc(Cl)c4)nn23)CC1`: the Potency is 28.2 µM (active). Take `CCCCSc1nc(C)cc(SCC(=O)N/N=C/c2cccc(OC)c2O)n1`: the Potency was 1 µM (active).

Turning to `O=C(NCCc1csc(-c2cccnc2)n1)c1cccc(Cl)c1`, the Potency result is “inactive”. The same measure, in the same setting: for `C(=N\Nc1ccc2nncn2n1)/c1ccccn1` the value was 17.8 µM (active); for `FC(F)(F)c1cc(-c2ccccn2)nc2cc(-c3ccccc3)nn12`, “inactive”.

For the molecule `Cc1cccc(NC2=Nc3ccccc3N3C2=Nc2c(c(C)nn2-c2ccccc2)C3c2ccc(O)c(O)c2)c1` (stereo not given), the activity change, negative = inhibition is -12.9% [at 11.4 µM] (inactive). In the case of `CCCCCn1c(=O)c2ccccc2n2c(CCl)nnc12`, the Potency was 25.1 µM (active). Turning to `COc1ccc(CC(N)c2csc(NC(=O)c3ccccc3OC)n2)cc1` (stereo not given), the Potency entry is “inactive”. Consider `COc1cc(N)ccc1Nc1c2ccccc2nc2ccccc12`, for which the Potency was 25.1 µM (active). On the same count and under the same terms, for `CC(C)(C)c1ccc(Oc2ccc(N)cn2)cc1` the value was 3.98 µM (active). As for `CN[C@H]1C[C@H]2c3[nH]c4ccc(-c5ccc(OC)cc5)cc4c3CCN2C(=O)[C@H]1[C@H](C)O`, the Potency was 3.55 µM (active). For the molecule `CN(C)CCCN(C(=O)c1ccc(S(=O)(=O)N2CCCCCC2)cc1)c1nc2ccc(Br)cc2s1`, the activity change, negative = inhibition was -16.1% [at 11.4 µM] (inactive). As to `Clc1ccc(-c2cc(C3CCNCC3)[nH]n2)c(Cl)c1`, the Potency entry is “inactive”. Still for that read-out and setting: the value for `N=c1c2c(n(Cc3ccc(Cl)cc3)c3c1CCC3)CCC2` was 0.708 µM (active); that for `COc1ccc2c(c1)CC(N1CCN(C)CC1)c1cc(OC)ccc1S2` (stereo not given) was 28.2 µM (active). With `NC(=S)N1OC[C@@H]2COc3ccc4ccccc4c3[C@@H]21`, the Potency entry is “inactive”. Same read-out and setting: for `COC(=O)C1=C(C)N(Cc2ccccc2)C(=NCCc2cccnc2)N[C@H]1c1ccc(Br)cc1` the value was 28.2 µM (active).

As to `O=C(OCCN1C(=O)c2cccc3c(N4CCOCC4)ccc(c23)C1=O)c1ccccc1Cl`, the Potency was 15.8 µM (active). Still for that read-out and setting: for `O=C(CCC(=O)Nc1ccc(Br)cc1)N/N=C/c1ccccc1O` the value was 1.26 µM (active); for `O=C(/C=C/c1ccccc1)NC(=S)NNC(=O)c1cnccn1`, 8.91 µM (active). As for `CCOc1cc(C=C(C(=O)OC)C(=O)OC)ccc1OCc1ccc([N+](=O)[O-])cc1`, the Potency is 25.1 µM (active). `NC(=O)N/N=C/c1c(O)ccc2oc3c(c12)CCCC3`: the Potency entry was “inactive”. As for `O=c1cc(N2CCN(c3ccccc3)CC2)[nH]c(=O)n1C1CCCCC1`, the Potency entry was “inactive”. On to `Cc1ccc(C(C)C)c(OCc2ccc(C(=O)N/N=C/c3ccc(O)cc3O)cc2)c1`, for which the Potency is 2.51 µM (active). As to `COc1ccccc1NC(=S)NC(=O)c1ccc(Cn2cc(Br)cn2)cc1`, the Potency result is “inactive”. Consider `CCc1c(C)nc2ncnn2c1N1CCC(C(=O)Nc2ccc(C)cc2)CC1`, for which the Potency was 12.6 µM (active). For `COc1ccc(C(=O)NC(=S)NNC(=O)c2c(-c3ccccc3)noc2C)cc1OC`, the Potency is 10 µM (active). As for `NC(c1ccccc1)c1csc(NC(=O)Nc2ccccc2Oc2ccccc2)n1` (stereo not given), the activity change, negative = inhibition is -22.9% [at 11.4 µM] (inactive). Same read-out and setting: for `COc1ccc(C2CC(c3cccc(C(F)(F)F)c3)=NN2c2ccc(S(N)(=O)=O)cc2)cc1` (stereo not given) the value was -28.1% [at 11.4 µM] (inactive). For the molecule `CC(=O)NC(c1ccc2ccccc2c1)c1ccc2cccnc2c1O` (stereo not given), the Potency was 0.355 µM (active). For the molecule `CC(C)(C)c1cc(C(=O)N/N=C/c2ccc([N+](=O)[O-])s2)n[nH]1`, the Potency was 11.2 µM (active). As to `Cc1c(CC(=O)NCCCC(=O)O)c(=O)oc2cc3c(cc12)CCC(C)(C)O3`, the Potency was 11.2 µM (active). Still for that read-out and setting: the value for `CC(=O)Oc1ccc(C23c4ccccc4C2(OC(C)=O)c2cc(OC(C)=O)ccc23)cc1` (stereo not given) was 25.1 µM (active); that for `COc1ccccc1N1CCN(c2ccnc3cc(Cl)ccc23)CC1` was 10 µM (active). Regarding `CCn1c2ccccc2c2cc(NC(=O)COC(=O)c3cc(S(=O)(=O)N4CCCCC4)ccc3Cl)ccc21`, the activity change, negative = inhibition is 4.24% [at 11.4 µM] (inactive). For `CC(C)(CO)NCc1c(OCc2ccc(Cl)cc2)ccc2ccccc12`, the Potency entry was “inactive”. As to `O=C(NC1CCN(Cc2ccccc2)CC1)c1cccc(S(=O)(=O)Nc2ccc(SC(F)F)cc2)c1`, the Potency was 14.1 µM (active). Same read-out and setting: for `O=C(Nc1ccc(Oc2ccc(NC(=O)Nc3ccc([N+](=O)[O-])cc3)cc2)cc1)Nc1ccc([N+](=O)[O-])cc1` the value was 2.82 µM (active); for `Cc1cccc(NC(c2ccc(C)s2)c2ccc3ccc(C)nc3c2O)n1` (stereo not given), “inactive”; for `OCCN1CCN(C(=S)c2ccc(-c3ccccc3)cc2)CC1`, 2.51 µM (active).

For `Nc1ccc2c(c1)OC1(CCCC1)O2`, the activity change, negative = inhibition is -27.3% [at 11.4 µM] (inactive).

In the case of `O=C(Nc1ccc(N2CCN(C(=O)c3ccco3)CC2)c(Cl)c1)c1cccs1`, the Potency was 20 µM (active). On to `O=C(c1ccoc1)N1CCN(c2cc(-c3ccccc3)nc3cc(-c4ccccc4)nn23)CC1`, for which the Potency is 10 µM (active). Take `Cc1ccccc1NC(=O)Nc1nc(C(N)C2CCCCC2)cs1` (stereo not given): the Potency entry is “inactive”.

For `O=C(NCc1ccccc1C(F)(F)F)c1cccc2c1C(=O)c1ccc(N3CCC(N4CCCCC4)CC3)cc1S2(=O)=O`, the activity change, negative = inhibition is 34.1% [at 11.4 µM] (inactive).

Regarding `c1ccc(CNc2nc(-c3ccccn3)nc3ccccc23)cc1`, the Potency is 4.47 µM (active). Same read-out and setting: the value for `Cc1ccc(OCC(=O)N2CCN(c3nnc(-c4ccc(C)cc4)c4ccccc34)CC2)cc1` was 2.24 µM (active); that for `Cc1ccc(S(=O)(=O)Nc2cccc3cccnc23)c([N+](=O)[O-])c1` was “inactive”. As to `COc1cc(C(=O)N/N=C(\c2ccccc2)c2ccccn2)cc(OC)c1OC`, the Potency was 0.398 µM (active).

The values above are taken from PubChem BioAssay AID1745847 (National Center for Advancing Translational Sciences (NCATS), 2022).
